Screens (PubChem)
In the library only some 6.6% were active in any assay of this set; here they are far more common.
KB-3-1 cytotox: kills parental KB-3-1 adenocarcinoma cells; KB-3-1 viability, CellTiter-Glo ATP luminescence, 72 h; Potency, µM (doses to about 46.1 µM), actives largely listed as cytotoxic; AID 1347075; 1.4% of 400,000 active; note: nearly all actives have a fitted effect of over 60% in size
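Viability of parental KB-3-1 cells, measured by CellTiter-Glo luminescence, followed a 72 h incubation at 37 °C with pinned compounds in phenol-red-free DMEM containing 10% FBS.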
RGS4 inhibitor: human RGS4 inhibition; Transcreener GDP fluorescence polarization, RGS4-accelerated GTP hydrolysis; Potency, µM (doses to about 114 µM), most hits filed as inhibitors; 0.039% of 390,000 active; AID 504845; note: nearly all actives have a fitted effect of over 75% in size
Target sequence (P49798 whole entry, looked up): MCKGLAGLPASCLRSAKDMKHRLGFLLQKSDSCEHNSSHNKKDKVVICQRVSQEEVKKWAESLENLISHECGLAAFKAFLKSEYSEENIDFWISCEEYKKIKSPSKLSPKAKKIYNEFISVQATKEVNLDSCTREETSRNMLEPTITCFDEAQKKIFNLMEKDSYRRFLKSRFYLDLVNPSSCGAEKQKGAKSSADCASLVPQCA
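MLSMR compounds (23 nl, pin-transferred) preincubated 10 min at room temperature with a 500nM (2x) first reagent, then RGS4 at 900nM (2x) plus Transcreener GDP mix added; fluorescence polarization (620/688 nm) read before and after 90 min at 30 °C.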
SW480 rerep: DNA re-replication induction in SW480 cells; Potency, µM (highest dose often 46.1 µM), actives largely listed as activators; 1.8% of 340,000 active; AID 624297; SW480 DNA re-replication, Hoechst DNA content imaging, 48 h; note: nearly all actives have a fitted effect of over 55% in size
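Cells (250 per well) received 23 nL compound or DMSO by pin tool and were kept 48 hr at 37 C, 5% CO2. Nuclei were then stained with Hoechst for 40 min and scanned for DNA content.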
KB-V1 cytotox: kills drug-selected multidrug resistant KB-V1 cells; 3.4% of 400,000 active; KB-V1 MDR cells viability, CellTiter-Glo, 72 h; Potency, µM (doses to about 46.1 µM), hits mostly cytotoxic; note: nearly all actives have a fitted effect of over 60% in size
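Cells of the MDR subline KB-V1 are plated, dosed with compound at multiple concentrations, and incubated 72 h at 37 degrees C; CellTiter-Glo is then added and luminescence read after 10 min.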
MCF10A rerep: DNA re-replication induction in MCF 10a cells | MCF 10A DNA re-replication, Hoechst nuclear intensity, 48 h | Potency, µM (doses to about 46.1 µM), actives largely listed as activators | 2.9% of 350,000 active; note: nearly all actives have a fitted effect of over 50% in size
PTAP TSG101 blk: blocks PTAP/TSG101 interaction to inhibit HIV-1 budding. Q99816. Potency, µM (titrated, usually from 115 µM), actives largely listed as inhibitors. Fluorescence polarization, FITC-PTAP peptide / Tsg101 binding. 340,000 tested, under 10 active; active = well fitted inhibition curve with a large enough effect in the main read-out, with a control signal flat, not every such curve was filed as active; inconclusive = small, poorly fitted or top-dose-only effect, or effect the other way, or a change in a side signal; inactive = no such curve, though single readings can be large or run the other way
Target sequence (Q99816 whole entry, looked up): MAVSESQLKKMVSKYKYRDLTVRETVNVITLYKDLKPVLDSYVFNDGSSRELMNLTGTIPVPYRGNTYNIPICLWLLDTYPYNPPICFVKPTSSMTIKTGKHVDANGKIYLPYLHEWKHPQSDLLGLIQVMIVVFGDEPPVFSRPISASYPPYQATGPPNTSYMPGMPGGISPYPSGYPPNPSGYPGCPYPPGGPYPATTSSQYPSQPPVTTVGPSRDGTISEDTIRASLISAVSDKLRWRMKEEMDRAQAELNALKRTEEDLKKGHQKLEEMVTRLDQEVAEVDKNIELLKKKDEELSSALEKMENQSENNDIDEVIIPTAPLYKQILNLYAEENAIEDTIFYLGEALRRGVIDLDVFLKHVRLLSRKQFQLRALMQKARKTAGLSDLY
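Fluorescence anisotropy tracks displacement of a FITC-tagged PTAP peptide (50 nM) from the Tsg101 binding domain (10 uM), following a 20 min room-temperature incubation at pH 7.5.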
A number is an active result; . = inactive; ? = inconclusive; / = no result given; [ ] = remark or other dose. Unless noted, calls come from the whole dose curve; as a rule, active = well fitted curve in the direction sought with a large enough effect; inconclusive = small, poorly fitted or top-dose-only effect, or another doubt; inactive = no such curve, though single readings can be large; an effect the other way counts as inactive or inconclusive.

SMILES | KB-3-1 cytotox | RGS4 inhibitor | SW480 rerep | KB-V1 cytotox | MCF10A rerep | PTAP TSG101 blk
Cc1ccc(-c2noc(CN(C(=O)C(c3ccccc3)c3ccccc3)C(C)C)n2)cc1 | ? | . | ? | 8.2µM | . | .
CCCCC12CN3CC(C)(CN(C1)C3c1c(C)[nH]c(=O)[nH]c1=O)C2=O (stereo not given) | . | . | / | . | / | /
CCN(CC)CCn1c(C)nc2c(sc3nc4c(cc32)COC(C)(C)C4)c1=O | . | . | . | . | . | .
COc1ccc(NS(=O)(=O)c2ccc(Cl)c(NC(=O)c3cccnc3Cl)c2)cc1 | . | . | . | 21µM | . | .
CN1CCC(=C2c3ccccc3Sc3ccccc32)CC1 | . | . | ? | ? | 27µM | .
O=C(O)c1ccc2c(ccc3nn(-c4ccc(/C=C/c5ccc(-n6nc7ccc8cc(C(=O)O)ccc8c7n6)cc5[S+](=O)([O-])[O-])c([S+](=O)([O-])[O-])c4)nc32)c1 | . | ? | / | . | / | /
O=C(COc1ccccc1C(=O)Nc1ccccc1)Nc1ccc(-c2ccccc2)cc1 | . | / | / | . | / | /
Cc1ccccc1CN1CCN(CC(=O)NCc2ccccc2Cl)C1=O | / | . | / | / | / | /
Nc1nc(CSC(=S)N2CCN(c3ccccc3)CC2)nc(Nc2ccccc2)n1 | . | . | . | 3.3µM | . | .
O=C(NCc1ccccc1)Nc1cccn(Cc2ccccc2F)c1=O | . | . | . | 10µM | . | .
O=C(c1ccc2c(=O)n(Cc3ccc(Cl)cc3)c(=S)[nH]c2c1)N1CCCC1 | . | . | . | . | ? | .
Cc1cccc(C2=NN(c3ccc(Br)cc3)[C@@H](C(=O)N3CCOC3=O)[C@@H]2c2ccccc2)c1 | . | . | ? | . | 1.5µM | .
CCC(COC)NCc1cn(-c2ccc(OC)cc2)nc1-c1cccc(F)c1 (stereo not given) | . | . | ? | 5.2µM | . | .
Nc1nc(CCl)nc(Nc2ccc3ccccc3c2)n1 | ? | . | . | 23µM | ? | .
O=C(Nc1cccc([N+](=O)[O-])c1)c1ccc([N+](=O)[O-])o1 | . | / | / | ? | / | /
Cc1ccccc1-c1ccc(C(=O)NCc2ccccc2)o1 | . | . | . | . | . | .
Cc1ccc(NC(=O)c2ccc(OC(F)(F)F)cc2)cc1S(=O)(=O)N(C)C | 23µM | . | . | ? | . | .
CC(C)(C)c1ccc(S(=O)(=O)N2CCN(c3nc(-c4ccccc4)nc4ccccc34)CC2)cc1 | . | . | / | . | / | /
O=C(NCc1ccc(F)cc1)c1ccc(NC(=O)N2CC3CCCN3c3ccccc32)cc1 (stereo not given) | . | . | / | . | / | /
CC1(C)COC(/C=C/c2cccc([N+](=O)[O-])c2)=N1 | ? | . | ? | . | 14µM | .
CN(C)S(=O)(=O)N1CCC(N2CCN(Cc3ccc(F)cc3)C(=O)C2=O)CC1 | . | . | / | . | / | /
COc1ccc(C(=O)Nc2ccc(N3CCOCC3)cc2)cc1OC | ? | . | . | 16µM | . | .
O=C(c1ccc2ccccc2c1)C1CCCN(S(=O)(=O)c2cccnc2)C1 (stereo not given) | . | . | . | 16µM | . | .
COc1ccc2[nH]cc(CCNC(=O)c3cnn(-c4ccccc4Cl)c3C3CCN(C(=O)OC(C)(C)C)CC3)c2c1 | . | . | / | ? | / | /
CC(NC(=O)c1ccc2ccccc2n1)c1ccc(S(N)(=O)=O)cc1 (stereo not given) | . | . | . | . | . | .
SMILES | KB-3-1 cytotox | RGS4 inhibitor | SW480 rerep | KB-V1 cytotox | MCF10A rerep | PTAP TSG101 blk
CCOc1ccc(N(C)C(=O)CS(=O)(=O)c2cccc3nsnc23)cc1 | . | . | / | . | / | /
Cc1ccc(Nc2nc(N)nc(CSC(=S)N3CCOCC3)n2)c(C)c1 | . | . | . | 8.2µM | . | ?
Cc1ccccc1C(=O)Nc1ccccc1C(=O)NCc1ccccc1 | . | . | . | 20.6µM | ? | .
O=C(Nc1cccn(Cc2ccccc2)c1=O)NC1CCCCC1 | . | . | . | 4.1µM | . | .
C/C=C1\COC(C(=O)NCCN2CCCC2)(C(F)(F)F)C=C1C=C1CCCCC1 (stereo not given) | . | . | ? | . | 6.51µM | .
Cc1ccc(-n2ncc3c(=O)n(Cc4cccnc4)cnc32)cc1 | 18µM | . | . | 12µM | . | .
O=S(=O)(c1ccc(F)cc1)N1CCCC(c2nc(-c3ccc(F)cc3)no2)C1 (stereo not given) | . | . | . | . | ? | .
COc1ccc(CCNc2ncnc3c2c(-c2ccccc2)cn3-c2cccc(Cl)c2)cc1OC | / | . | / | / | / | /
CC1CCN(C(=O)c2ccc3c(c2)C(=O)c2ccccc2-3)CC1 | . | / | / | . | / | /
Nc1cc2c3ccccc3ccc2c2ccccc12 | ? | . | 20.6µM | . | ? | .
Clc1ccc(C2Nc3ccccc3-n3cccc32)cc1 (stereo not given) | . | . | ? | . | 16µM | .
CCC1C(c2ccccc2)N(C)C(c2ccccc2)CC1(O)c1ccccc1 (stereo not given) | ? | . | ? | . | ? | .
COc1ccc(O)c(C(=O)CC(=O)c2cccnc2)c1 | . | . | . | . | . | .
CCOc1cc(N2CCOCC2)c(OCC)cc1NC(=O)c1nn(CC)c(=O)c2ccccc12 | ? | . | . | 3.66µM | ? | .
CN(C)CCNC(=O)c1cc2c(s1)-c1ccc(Cl)cc1SC2 | ? | . | ? | . | 21µM | .
O=C(CCNS(=O)(=O)c1cccc2nsnc12)Nc1ccc(F)cc1 | . | . | / | . | / | /
CSCC[C@H](NC(=O)OC(C)(C)C)c1nnc(SCc2cccc(F)c2)o1 | . | . | . | . | . | .
Fc1cc2nccnc2cc1N1CCSCC1 | . | . | . | . | . | .
COc1ccccc1NC(c1ccc(Cl)cc1)c1nnc(-c2cccc(F)c2)o1 (stereo not given) | ? | . | / | . | / | /
CN(C(=O)C(C)(C)C)c1ccc(OCC(=O)N2CCc3ccccc3C2)cc1 | ? | . | . | 4.61µM | . | .
CCCOc1cccc(C(=O)Nc2ccc(-c3cc4ccccc4oc3=O)c(C)c2)c1 | . | . | / | ? | / | /
CC(C)(C)OC(=O)N1CCN(c2nc(-c3cccs3)nc3ccccc23)CC1 | / | . | / | / | / | /
COc1ccc(Nc2nc(N)nc(CCl)n2)cc1 | ? | . | 3.3µM | ? | ? | .
Cc1cc2nc(CCN(Cc3cccnc3)C(=S)Nc3ccc(F)cc3)[nH]c2cc1C | . | . | ? | . | . | .
Cc1ccc2nc(-c3ccc4c(c3)OCCO4)cn2c1 | 3.66µM | . | 2.59µM | ? | 5.8µM | .
C=CCN1C(=O)/C(=C2/Sc3ccc(OC)cc3N2C)SC1=Nc1cccc(O)c1 | . | . | ? | . | 5.8µM | .
Cc1nc2c3cc(Cl)ccc3n(CCN3CCCCC3)c2s1 | . | . | 15µM | . | 18µM | .
S=c1[nH]nc(-c2ccccc2)n1/N=C/c1ccc(-c2ccccc2Cl)o1 | . | . | . | 13µM | 8.2µM | .
Cc1ccc2nc(NC(=O)C3CCN(S(=O)(=O)c4cccs4)CC3)sc2c1 | ? | . | . | 4.6µM | . | .
